From PubChem BioAssay AID485341 (National Center for Advancing Translational Sciences (NCATS), 2010)
The whole screen tested about 330,000 compounds, of which about 1,700 (0.52%) were called active. The call rests on the fitted dose curve; in most records, active means well fitted inhibition curve with a large enough effect; inconclusive means small, poorly fitted or top-dose-only effect; inactive means no such curve, though single readings can be large or run the other way. The list comes from a sample in which actives are over-represented; it also holds similar structures and randomly drawn compounds. A call without a number means that no potency is given here.

These compounds were tested against Beta-lactamase (Escherichia coli (strain K12)) (UniProt P00811) (assay: qHTS Inhibitors of AmpC Beta-Lactamase (assay without detergent)). Conditions: AmpC nitrocefin hydrolysis, absorbance 480 nm, 0.0001% Triton; series mostly up to 57.1 µM.
Beta-lactamase (Escherichia coli (strain K12)), sequence (P00811 whole entry, looked up): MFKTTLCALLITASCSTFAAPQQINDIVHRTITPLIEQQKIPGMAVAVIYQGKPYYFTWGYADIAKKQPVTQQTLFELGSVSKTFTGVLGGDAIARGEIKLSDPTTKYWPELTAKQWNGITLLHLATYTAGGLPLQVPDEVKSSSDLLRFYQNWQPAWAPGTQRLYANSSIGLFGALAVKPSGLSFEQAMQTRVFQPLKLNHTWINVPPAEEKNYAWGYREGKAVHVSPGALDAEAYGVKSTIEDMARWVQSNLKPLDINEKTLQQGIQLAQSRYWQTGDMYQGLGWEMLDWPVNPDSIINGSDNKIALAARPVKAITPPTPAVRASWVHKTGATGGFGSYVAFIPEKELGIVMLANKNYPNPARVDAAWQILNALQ
Method: NIH Molecular Libraries Probe Production Network [MLPCN] NIH Chemical Genomics Center [NCGC] Assay Provider: Professor Brian Shoichet, UCSF Assay Overview: This aggregation profiling approach exploits the sensitivity of aggregate formation to detergent. Inhibition of b-lactamase is measured in the presence and absence of 0.01% Triton X-100. This particular assay had the prescence of 0.01% Triton X-100. See Pubchem assay "Promiscuous and Specific Inhibitors of AmpC Beta-Lactamase (assay without detergent)" for related screen. Compounds that inhibit only in the absence of detergent are considered likely promiscuous aggregators. A screen of 1,030 compounds was performed in Brian Shoichet's lab in 96-well format. AmpC activity was measured by following the absorbance at 480 nm. Nitrocefin is a chromogenic substrate: while nitrocefin is yellow (lmax 390 nm), the product of its hydrolysis is red (lmax 486 nm, 17,000 M-1). AmpC beta lactamase was provided by Shoichet Lab, UCSF.
Buffer: 20 mM phosphate buffer, pH 7.0 Triton X-100: No Detergent screen: 0.0001%, Detergent screen: 0.01%. Reagents/Controls: Buffer in columns 3 and 4 as negative control (no enzyme). 5.3 nM AmpC in columns 1, 2, 5-48. Titration of UCSF compound 9 control (from 10 mM, then 1:2) pin-transferred to column 2. Column 1 is neutral (100% activity). Assay Steps: Six uL of reagents were dispensed to 1536-well Greiner black clear bottom plates. Compounds and controls (23 nL) were transferred via Kalypsys PinTool. The plates were incubated for 15 min at room temperature, and then 2 uL of 800 uM solution of nitrocefin was added to start the reaction. The plates were immediately transferred to and read every 20 seconds for 4 min on ViewLux (Perkin-Elmer) High-throughput CCD imager using 480 nm absorbance protocol. During dispense, reagent bottles were kept submerged into 4 deg C water bath. Keywords: NIH Roadmap, MLSCN, MLI, MLSMR, qHTS, NCGC, AmpC Beta-Lactamase, Aggregation
Further: nearly all actives have a fitted effect of over 20% in size.
Potency means the concentration at half of the fitted maximal effect.

Compound	Potency
Cn1c(O)c(C=Nc2ccc3c(c2)CCC3)c(=O)n(C)c1=O	inactive
Cn1c2cc(B(O)O)sc2c2cnn(Cc3ccccc3F)c(=O)c21	2.82 µM (active)
O=C(NCC(c1ccco1)N1CCc2ccccc2C1)c1ccccc1Cl (stereo unspecified)	inactive
Cc1cc(C)c(-c2csc(NC(=O)CCCc3nc4ccccc4c(=O)[nH]3)n2)c(C)c1	35.5 µM (active)
O=C(COC(=O)/C=C/c1cccs1)NC1CCCCC1	inactive
CCN(CC(=O)Nc1ccc(Cl)c(S(=O)(=O)N(C)C)c1)Cc1nc2ccccc2c(=O)[nH]1	inactive
CCOC(=O)C1C(c2ccc(O)cc2)NC(=O)NC1(O)C(F)(F)F (stereo unspecified)	inactive
Cc1nc(Cl)c2oc3ccccc3c2n1	0.158 µM (active)
Cc1ccc(Sc2cc(N3CCOCC3)nc(-c3ccccc3)n2)cc1	inactive
CCN=C1SC(CC(=O)Nc2ccc(C)cc2)C(=O)N1CC (stereo unspecified)	inactive
CC(C)C(=O)Nc1nnc(Sc2ccc(N(C)C)cc2)s1	inactive
C=CCC1=C/C(=C\c2c(N)n3nc(CC(=O)N4CCOCC4)sc3nc2=O)C=C(OC)C1=O	inactive
Nc1nc2n(n1)C(c1ccco1)CC(c1ccc(Cl)c(Cl)c1)N2 (stereo unspecified)	inactive
Cc1ccc(-n2c(C)cc(/C=C(\C#N)C(=O)NCC3CCCO3)c2C)cc1 (stereo unspecified)	inactive
Cc1nn(Cc2ccc(F)cc2)c(C)c1NC(=O)c1noc2c1CCc1ccccc1-2	11.2 µM (active)
Cc1cc2ccccn2c1C(C[N+](=O)[O-])c1c(F)cccc1Cl (stereo unspecified)	inactive
COC(=O)c1ccc(CSc2nnc(NC(C)C)s2)cc1	inactive
CCO/C=C1\C(=O)N(c2ccc(OCC)cc2)C(=O)c2ccccc21	inactive
Cc1cc(NC(=O)CSCc2ccccc2C)no1	inactive
CCOC1CS(=O)(=O)CC1OCC (stereo unspecified)	inactive
N#Cc1ccccc1Sc1ccccc1C(=O)OCC(=O)NC1CCCCC1	35.5 µM (active)
CN(c1ccccn1)c1ncnc2[nH]ncc12	inactive
CN(C)/C=N/c1cc(=O)n(C)c(=O)n1CC1CC1	inactive
Cc1ccccc1C(=O)Nc1ccccc1NC(=O)c1ccccc1C	inactive
CCc1ccc(-n2c(=S)sc3c(=O)n(-c4ccccc4OC)c(=S)[nH]c32)cc1	inactive
Cc1cc(NC(=O)C(C)N2C(=O)c3ccccc3S2(=O)=O)no1 (stereo unspecified)	25.1 µM (active)

Compound	Potency
COC(=O)CSc1snnc1-c1ccc(Cl)c(Cl)c1	inactive
CC(=O)Nc1ccc(S(=O)(=O)Nc2ccc(-c3ccc4nnc(C)n4n3)cc2)cc1	inactive
COc1cccc(Nc2nnc(SCC(=O)N3CC(=O)Nc4ccccc43)s2)c1	inactive
CC(C)(C)C(=O)N(Cc1ccccc1)c1ccccn1	inactive
Cn1cccc1/C=C1\SC(=S)N(NC(=O)c2ccc(Cl)cc2)C1=O	inactive
Cc1ccc(NC(=O)c2cccc(S(=O)(=O)N3CCCc4ccccc43)c2)nc1	inactive
Cc1cccc(C)c1NC(=O)CS(=O)CC(=O)N1CCN(c2ccccc2)CC1 (stereo unspecified)	inactive
Cc1nn(Cc2ccc(Cl)c(Cl)c2)c(C)c1NC(=O)c1cc(C2CC2)on1	10 µM (active)
CCOC(=O)c1cccc(NC(=O)CN(c2ccc(C)cc2)S(=O)(=O)c2c(C)noc2C)c1	inactive
COCCCNC(=S)N1CCN(c2nc(-c3cccc(OC)c3)cs2)CC1	inactive
Cn1c2c(c(=O)n(C)c1=O)C(c1cccc([N+](=O)[O-])c1)Nc1ccccc1O2 (stereo unspecified)	inactive
CC(=O)Nc1cccc(C(=O)OCC(=O)Nc2nnc(-c3ccccc3)o2)c1	inactive
Oc1c(CN2CCCC2)cc(COCc2ccccc2)c2cccnc12	inactive
CC1CCCN(Cc2nc3c(c(=O)n(C)c(=O)n3C)n2CC(=O)c2ccccc2)C1 (stereo unspecified)	inactive
C=CCNCCCCOc1ccccc1	inactive
Cc1nn(C)c(Cl)c1CN1CCC(Oc2ccc(C(=O)N3CCCC3)cc2)CC1	inactive
C/C(=N\Nc1ncc(Cl)cc1Cl)c1ccc(S(=O)(=O)NCc2ccco2)cc1	31.6 µM (active)
Nc1cc(N)nc(SCC(=O)Nc2cccc(S(=O)(=O)N3CCCCC3)c2)n1	25.1 µM (active)
O=C(CCN1C(=O)C2C3CCC(C3)C2C1=O)Nc1ccc(Cl)cc1Cl (stereo unspecified)	inactive
Cc1cc(NC(=O)CSCc2nc(-c3cccc(Cl)c3)oc2C)no1	inactive
CCOc1ccc(CN2CCNC(=O)C2CC(=O)NCCCC2CCCC2)cc1 (stereo unspecified)	inactive
CC(=O)N1C(=O)/C(=C2\SC(=S)N(NC(=O)c3ccc(O)cc3)C2=O)c2ccccc21	20 µM (active)
COc1ccc(COC(=O)c2n[nH]c3ccccc23)cc1F	inactive
CC(=O)N1CCN(S(=O)(=O)c2c(F)cc(F)c(Cl)c2F)CC1	inactive
Cc1ccc(S(=O)(=O)N(CC(=O)NCc2ccco2)c2ccccc2C)cc1	inactive
Cn1nnnc1SCC(=O)Nc1cccc(S(=O)(=O)N2CCCCC2)c1	inactive

Compound	Potency
Cc1ccc(N2C(=O)C(CC(=O)Nc3cccc(F)c3)N(CCc3ccncc3)C2=O)cc1 (stereo unspecified)	inactive
CC1(C)C2CC=C(/C=N/NC(=O)C3CC3)C1C2 (stereo unspecified)	inactive
CCCn1nc2cc(C(=O)NCc3ccccc3)ccc2c1OCC	inactive
Cc1ccccc1Cn1nc(C)c(NC(=O)C(F)(F)F)c1C	inactive
CCOC(=O)N1CCC(NC(=O)Cn2cc3c(n2)CCCCC3)CC1	35.5 µM (active)
CCC(C(=O)Nc1ncccn1)(C(F)(F)F)C(F)(F)F	inactive
O=c1oc2ccccc2c(CNc2ccccc2)c1[N+](=O)[O-]	inactive
O=C(NCc1ccccc1Cl)C(=O)NCC1CCCN1S(=O)(=O)c1cccs1 (stereo unspecified)	inactive
CN(C)S(=O)(=O)c1ccc(NC(=O)COC(=O)c2n[nH]c3ccccc23)cc1	inactive
Cc1nn(Cc2ccc(F)cc2)c(C)c1NC(=O)c1cccnc1Cl	inactive
COc1ccc(C(=O)O)cc1S(=O)(=O)NCc1cccnc1	inactive
Cc1cc(O)c(C(=O)/C=C/c2c(F)c(F)c(F)c(F)c2F)c(=O)o1	11.2 µM (active)
CC(NC(=S)Nc1ccccc1)C(c1cccs1)N1CCOCC1 (stereo unspecified)	inactive
CC(=NCc1ccco1)c1c(C(F)(F)F)[nH]n(-c2nc3ccccc3s2)c1=O	inactive
O=C(CSc1nnc(-c2ccncc2)n1C1CCCCC1)Nc1ccccc1	inactive
O=C(N/N=C/c1cc(Cl)cc([N+](=O)[O-])c1O)C(O)(c1ccccc1)c1ccccc1	10 µM (active)
O=C(COC(=O)c1ccccc1Cl)NC1CCCCCCC1	inactive
O=C(COC(=O)c1cc(=O)[nH]c2ccccc12)NCc1cccc(Cl)c1	inactive
Clc1ccc(Cl)c(Oc2ccc(Oc3nc(Cl)ccc3Cl)cc2)n1	inactive
CC(C)CC(=O)N1CCN(Cc2cccc(Cl)c2)CC1	inactive
O=C(O)C1CCCN(S(=O)(=O)c2cccc3cccnc23)C1 (stereo unspecified)	inactive
Nn1c(SCC(=O)NC(=O)NC2CCCC2)nnc1-c1ccccc1F	inactive
COc1ccc(-n2c(SCC(=O)NCc3cccs3)nnc2-c2ccoc2C)cc1	inactive
CC(=O)Nc1ccc(S(=O)(=O)Nc2nc(-c3ccc(C(C)(C)C)cc3)cs2)cc1	35.5 µM (active)
O=C(/C=C/c1ccccc1)Oc1coc(CSc2ncccn2)cc1=O	inactive
O=C(CN1CCCC1)Nc1sc2c(c1C(=O)Nc1ccccc1)CCCC2	inactive

Compound	Potency
C=CS(=O)c1sc(Cl)c(N2CCOCC2)c1[N+](=O)[O-] (stereo unspecified)	inactive
O=C1c2ccccc2NC(c2ccccn2)N1NS(=O)(=O)c1ccccc1 (stereo unspecified)	inactive
CC[N+]1(CC)CC2=Cc3ccccc3CC2C1 (stereo unspecified)	inactive
CC(O)c1nc2c(c(=O)n(C)c(=O)n2C)n1C (stereo unspecified)	inactive
O=C(CSC(=S)N1CCOCC1)c1cc(Br)cc(Br)c1O	20 µM (active)
CN(C)c1ccc(C(CNC(=O)c2ccc(F)cc2)c2c[nH]c3ccccc23)cc1 (stereo unspecified)	14.1 µM (active)
O=C(O)CCCC(=O)Nc1ccc(Oc2cccc(C(F)(F)F)c2)nc1	inactive
COc1cccc(N(CC(=O)NCc2ccccc2)C(=O)CCC(=O)Nc2nccs2)c1	inactive
COc1ccccc1N(CC(=O)Nc1ccc(C(F)(F)F)cc1)S(C)(=O)=O	inactive
O=C1CSC(=S)N1/N=C/c1ccc(O)c([N+](=O)[O-])c1	inactive
O=C(NC1CCN(C(=S)NCc2ccco2)CC1)c1ccc(F)cc1	inactive
COc1cc2c(-c3ccc4c(c3)OCO4)c(-c3ccsc3)oc(=O)c2cc1OC	inactive
COc1ccc2[nH]c(C)c(CCN(Cc3cccs3)C(=S)Nc3ccccc3OC)c2c1	0.501 µM (active)
CC(C)CCN1NC2(CCC(C)CC2)NC1=S (stereo unspecified)	inactive
Cc1ncn2cc(-c3ccc(Cl)cc3Cl)[nH]c(=O)c12	inactive
Cc1cc(C)c(OCCN2CC(C)OC(C)C2)c(Br)c1 (stereo unspecified)	inactive
Cc1nn(CC(=O)NCC2CCCO2)c(=O)c2cc3ccccc3n12 (stereo unspecified)	inactive
Cn1cccc1Cc1nnc(SCC(=O)NCc2ccc3c(c2)OCO3)n1CCc1ccccc1	inactive
COc1ccc(CCNC(=O)C(=O)NCC2CCCN2S(=O)(=O)c2cccs2)cc1OC (stereo unspecified)	31.6 µM (active)
CCOC(=O)/C(=N\Nc1cc(Cl)ccc1Cl)N1CCN(C)CC1	inactive
COc1ccc(CSc2nnnn2-c2ccc(O)cc2)cc1F	22.4 µM (active)
Cc1ccc(NC(=O)CC2S/C(=N/N=C3\CCCc4ccccc43)NC2=O)cc1 (stereo unspecified)	3.16 µM (active)
CCC1Oc2ccccc2N(CC(=O)NCCCN2CCN(CC)CC2)C1=O (stereo unspecified)	inactive
